Compounds without any hit were thinned out: in the full panel of roughly 83,000, 20% have a hit.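 Results are percent growth after 48 hours of single-concentration exposure. 100 means growth as in untreated cells, lower positive values show inhibition; negative values down to -100 show cell death.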 Values without a mark were called inactive. The source made the active and inactive calls. How the source made its calls: active means growth percent below 10; inactive means the rest.
Each compound was assayed on HL-60(TB) leukemia (assay: NCI-60 one-dose screen, 48 h (100 = growth as untreated, 0 = no growth, -100 = all killed)). Conditions: 10 µM unless noted.

**Q.** With `COc1nc(Nc2cccc(C(F)(F)F)c2)nc(OC)n1` as the compound, how does the growth read?
**A.** The growth was 92.7%.

**Q.** `CCN1C(=O)N(CC)C2C1NN=c1s/c(=C\c3ccc(OC)cc3)c(=O)n12` (centres undefined) was tested. Which growth did it give?
**A.** The growth was -45.9% (active).

**Q.** Which growth does the source give for `NS(=O)(=O)Oc1cccc(-c2nc3sccn3c2-c2ccccc2)c1` here?
**A.** The growth was 0.181% (active).

**Q.** For `C[C@]12O[C@H](C[C@]1(O)CO)n1c3ccccc3c3c4c(c5c6ccccc6n2c5c31)CNC4=O`, which growth is on record?
**A.** The growth was -32.7% (active).

**Q.** `O=C(Nc1ccc(OCc2nnc(-c3ccc(Cl)cc3)o2)c(F)c1)Nc1ccc(Cl)c(C(F)(F)F)c1` was tested. Which growth did it give?
**A.** Its growth is -18.5% (active).

**Q.** `COc1cccc(C2C3=C(COC3=O)N(CCO)c3cc4c(cc32)OCCO4)c1` (centres undefined) was tested. Which growth did it give?
**A.** Its growth is -16.1% (active).

**Q.** With `CN1CCN(c2c(F)cc(NC3=C(Cl)C(=O)c4ncccc4C3=O)cc2F)CC1` as the compound, how does the growth read?
**A.** The growth was -24.7% (active).

**Q.** `COc1ccc(NC(=O)/N=c2\oc3c(OC)cccc3cc2-c2cc3ccccc3[nH]2)cc1` was tested. Which growth did it give?
**A.** Its growth is 142%.

**Q.** With `O=C(c1ccc(Br)cc1)C(Br)C(c1ccc(Cl)cc1)C(c1ccccc1)[N+](=O)[O-]` (centres undefined) as the compound, how does the growth read?
**A.** The growth was 99.3%.

**Q.** With `C1=C(c2ccccc2)c2ccccc2C1` as the compound, how does the growth read?
**A.** The growth was 95.1%.

**Q.** `CC(=O)C(/C=N/C(N)=O)=C(/C)O` was tested. Which growth did it give?
**A.** Its growth is 104%.

**Q.** With `Nc1c(C(=O)c2ccccc2)nnc2ncnn12` as the compound, how does the growth read?
**A.** The growth was 105%.

**Q.** `O=C(/C=C/c1ccccc1)C(Br)C(Br)c1ccccc1` (centres undefined) was tested. Which growth did it give?
**A.** Its growth is -41.8% (active).

**Q.** For `O=C1C(Cl)=C(Cl)C(=O)c2c1nc1n2CCCC1`, which growth is on record?
**A.** The growth was 74.8%.

**Q.** For `O=C(Nc1ccncc1)C(=O)c1cn(S(=O)(=O)c2cccc(F)c2)c2ccccc12`, which growth is on record?
**A.** Its growth is -9.88% (active).

**Q.** `Nc1nc(N)c2c(n1)NC1(C=C(O)c3ccccc31)C1=C(N2)c2ccccc2C1=O` (centres undefined) was tested. Which growth did it give?
**A.** Its growth is 71%.

**Q.** Which growth does the source give for `CC(=O)c1cc2c(o1)C(=O)c1ccccc1C2=O` here?
**A.** Its growth is -36.5% (active).

**Q.** For `C/C(=N\NC(=O)CSc1nc2ccccc2c(=O)n1Cc1ccc(S(N)(=O)=O)cc1)c1ccc(F)cc1`, which growth is on record?
**A.** Its growth is 101%.

**Q.** `CC(=O)Nc1ccc(C(=O)Nc2cc(-c3ccccc3)ccc2N)cc1` was tested. Which growth did it give?
**A.** Its growth is 65.5%.

**Q.** For `Cc1ccc(/C=C2\CN(C(=O)CCN3CCC(=NO)CC3)C/C(=C\c3ccc(C)cc3)C2=O)cc1`, which growth is on record?
**A.** Its growth is -11.3% (active).

**Q.** With `O=C(Nc1cc(Nc2ncccc2-c2ncnc3nc[nH]c23)ccc1F)c1cc(C(F)(F)F)cc(C(F)(F)F)c1` as the compound, how does the growth read?
**A.** The growth was -11.3% (active).

**Q.** With `C#CCOc1ccc2ncnc(N3CCN(C(=O)CCl)CC3)c2c1` as the compound, how does the growth read?
**A.** Its growth is 73.4% [8.25 µM].

**Q.** With `CC1(C)CC[C@]2(C(=O)N3CCNCC3)CC[C@]3(C)C(=CC[C@@H]4[C@@]5(C)CCC(=O)C(C)(C)[C@@H]5CC[C@]43C)[C@@H]2C1` as the compound, how does the growth read?
**A.** Its growth is 102%.

**Q.** `O=C(CCNCc1ccccc1)c1ccccc1` was tested. Which growth did it give?
**A.** The growth was 104%.

**Q.** For `C=C1CC[C@@H]2[C@](C)(COC(C)=O)[C@H](OC(C)=O)CC[C@@]2(C)[C@@H]1CC(Nc1ccc(S(=O)(=O)NC(C)=O)cc1)C1=CCOC1=O` (some centres undefined), which growth is on record?
**A.** The growth was -31.1% (active).

**Q.** With `CCOC(=O)c1cnc2ccc(Br)cc2c1Nc1cccc(S(N)(=O)=O)c1` as the compound, how does the growth read?
**A.** Its growth is 99.5%.

**Q.** How did the growth turn out when `CC1=C(C#N)C(=O)NC(C)C1` (centres undefined) was run?
**A.** The growth was 91%.

**Q.** Which growth does the source give for `O=C1C2=C(C(=O)c3c(O)ccc(O)c31)N(c1cccnc1)Cc1ccccc1O2` here?
**A.** Its growth is -23.5% (active).

**Q.** How did the growth turn out when `C/C(=N\NC(N)=S)C(C)(C)O` was run?
**A.** The growth was 102%.

**Q.** `Cc1nn(-c2ccc(F)cc2)c2ncnc(Nc3ccc(NC(=O)Nc4ccc(Cl)c(C(F)(F)F)c4)cc3)c12` was tested. Which growth did it give?
**A.** The growth was 13.2%.

**Q.** Which growth does the source give for `C=CCn1c(SCC(=O)Nc2ccc(C(=O)/C=C/c3ccc(Cl)cc3)cc2)nnc1-c1cc(-c2ccccc2)nc2ccccc12` here?
**A.** Its growth is 99.8%.

**Q.** How did the growth turn out when `COc1ccc(/C(CS(=O)(=O)c2ccccc2)=N\O)cc1` was run?
**A.** Its growth is 99.5%.

**Q.** `CC(CN)[C@@H]1CC[C@]2(CO)CC[C@]3(C)[C@H](CC[C@@H]4[C@@]5(C)CCC(NCCO)C(C)(C)[C@@H]5CC[C@]43C)[C@@H]12` (some centres undefined) was tested. Which growth did it give?
**A.** Its growth is 60%.

**Q.** With `c1ccc2[nH]c(-c3ccc(Nc4nc(N5CCCC5)nc5[nH]ncc45)cc3)nc2c1` as the compound, how does the growth read?
**A.** The growth was -32.8% (active).

**Q.** Which growth does the source give for `CCN1C(=O)N(c2ccccc2)C2NC(=S)N(/N=C/C=C/c3ccccc3)C21` (centres undefined) here?
**A.** Its growth is -26.4% (active).

**Q.** `COc1cccc(-c2nc3sccn3c2-c2ccnc(NCCNS(=O)(=O)c3ccccc3)c2)c1` was tested. Which growth did it give?
**A.** Its growth is -18.1% (active).

**Q.** For `CCOC(=O)NC(C)C`, which growth is on record?
**A.** Its growth is 68%.

**Q.** For `c1ccc(-n2nnnc2-c2cccc3ccccc23)cc1`, which growth is on record?
**A.** Its growth is -21.8% (active).

**Q.** With `COc1ccc(C(C)=O)cc1S(N)(=O)=O` as the compound, how does the growth read?
**A.** Its growth is 74.7%.
